Assay results: PubChem BioAssay AID602143 (Vanderbilt Specialized Chemistry Center, 2011)
Unmarked numbers belong to inactive results. Calls of active or inactive are those of the source. Rule as the data show it: active = remaining activity below about 50%; inactive = the rest.

target: Phospholipase D2 (Homo sapiens) (UniProt O14939); test: cellular phospholipase D2 activity inhibition – cell-based, HEK293, single concentration (AID 602143); conditions: HEK293 cellular PLD2 activity, percent of control; hits give low values;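 also: tested at 200 nM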
Sequence (O14939 whole entry, looked up): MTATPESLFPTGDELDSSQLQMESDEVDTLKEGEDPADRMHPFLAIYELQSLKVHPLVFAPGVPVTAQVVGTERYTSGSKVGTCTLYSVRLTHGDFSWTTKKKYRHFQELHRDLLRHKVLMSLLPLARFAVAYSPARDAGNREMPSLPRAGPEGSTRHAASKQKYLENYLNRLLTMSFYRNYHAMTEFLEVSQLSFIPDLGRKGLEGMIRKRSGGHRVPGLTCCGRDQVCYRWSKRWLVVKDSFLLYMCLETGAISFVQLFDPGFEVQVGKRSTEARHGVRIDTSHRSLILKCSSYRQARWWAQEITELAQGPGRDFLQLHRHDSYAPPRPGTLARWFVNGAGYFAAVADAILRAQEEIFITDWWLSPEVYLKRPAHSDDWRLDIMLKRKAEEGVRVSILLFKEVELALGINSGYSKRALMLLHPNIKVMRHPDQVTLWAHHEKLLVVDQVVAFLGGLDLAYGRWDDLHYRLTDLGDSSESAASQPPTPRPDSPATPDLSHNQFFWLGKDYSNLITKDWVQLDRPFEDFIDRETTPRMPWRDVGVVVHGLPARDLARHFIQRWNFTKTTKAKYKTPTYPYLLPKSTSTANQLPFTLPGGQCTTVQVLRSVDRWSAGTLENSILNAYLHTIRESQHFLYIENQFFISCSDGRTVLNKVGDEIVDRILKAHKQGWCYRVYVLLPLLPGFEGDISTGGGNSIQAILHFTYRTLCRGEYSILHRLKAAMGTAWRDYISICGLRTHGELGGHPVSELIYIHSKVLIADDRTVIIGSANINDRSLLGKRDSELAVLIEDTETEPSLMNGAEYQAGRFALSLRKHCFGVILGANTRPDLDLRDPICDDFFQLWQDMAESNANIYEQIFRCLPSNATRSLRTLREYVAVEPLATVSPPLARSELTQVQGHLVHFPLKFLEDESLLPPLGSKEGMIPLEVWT
Sequence (O14939 whole entry, looked up): as above

In order of rising remaining activity:
1. Nc1cccc(Cl)c1C(=O)NCCN1CCC(n2c(=O)[nH]c3ccccc32)CC1  59.2%
2. O=C(N[C@@H](Cc1ccccc1)CN1CCC(n2c(=O)[nH]c3ccccc32)CC1)c1cnc2ccccc2c1  60.2%
3. CCCS(=O)(=O)NCCN1CCC(n2c(=O)[nH]c3ccccc32)CC1  64.7%
4. C=CCCCCCCCCC(=O)NCCN1CCC(n2c(=O)[nH]c3ccccc32)CC1  65.3%
5. C[C@H](CN1CCC(n2nnc3ccccc32)CC1)NC(=O)c1cnc2ccccc2c1  68.5%
6. O=C(NCCN1CCC(n2c(=O)[nH]c3ccccc32)CC1)c1ccc(Cc2ccccc2)cc1  72.9%
7. CC(C)[C@@H](CN1CCC(n2c(=O)[nH]c3ccccc32)CC1)NC(=O)c1ccc2ccccc2c1  73.3%
8. Cc1ccc(C(=O)N[C@@H](C)CN2CCC(n3c(=O)[nH]c4cc(Br)ccc43)CC2)cc1  74%
9. O=C(c1ccc2ccccc2c1)N1CCC(n2c(=O)[nH]c3cc(Cl)ccc32)CC1  77.7%
10. CCCCS(=O)(=O)NCCN1CCC(n2c(=O)[nH]c3ccccc32)CC1  78.3%
11. Cn1c(=O)n(C2CCN(CCNC(=O)[C@H]3C[C@@H]3c3ccccc3)CC2)c2ccccc21  78.4%
12. O=C(NCCN1CCC(n2c(=O)[nH]c3ccccc32)CC1)c1ccc2ccc3c4c2c1CC=C4CC=C3  79.2%
13. O=C(NCCN1CCC(c2nc3ccccc3[nH]2)CC1)c1cnc2ccccc2c1  80.6%
14. CC(C)[C@@H](CN1CCC(n2c(=O)[nH]c3ccccc32)CC1)NC(=O)c1ccc(F)cc1  82%
15. Cc1ccc(C(=O)N[C@@H](C)CN2CCC(n3c(=O)[nH]c4cc(Cl)ccc43)CC2)cc1  86%
16. C[C@@H](CN1CCC(c2nc3ccccc3[nH]2)CC1)NC(=O)C1CC1c1ccccc1 (stereo partly specified)  90.3%
17. O=C1c2ccccc2C(=O)N1CCCNc1ccc2ccccc2c1  91.8%
18. O=C(NCCN1CCC(n2c(=O)[nH]c3ccccc32)CC1)C(c1ccccc1)(c1ccccc1)c1ccccc1  93.2%
19. O=C(NCCN1CCC(c2nc3ccccc3[nH]2)CC1)c1ccc2ccccc2c1  95.1%
20. CCS(=O)(=O)NCCN1CCC(n2c(=O)[nH]c3ccccc32)CC1  100%
21. O=C(NCCN1CCC(n2c(=O)[nH]c3ccccc32)CC1)c1cc([N+](=O)[O-])cc([N+](=O)[O-])c1  102%
22. O=C(NCCN1CCC(n2c(=O)[nH]c3ccccc32)CC1)C1CCc2ccccc2C1 (stereo unspecified)  103%
23. O=C1Cc2cc(CCN3CCN(c4nsc5ccccc45)CC3)c(Cl)cc2N1  105%
24. NC1(CN2CCC(c3nc4ccccc4[nH]3)CC2)CCCC1 (tested in a mixture with another compound)  105%
25. O=C(NCCN1CCN(c2ccccn2)CC1)c1ccc(Cl)cc1  106%
26. O=C(NCCN1CCN(c2ncccn2)CC1)c1ccc(Cl)cc1  106%
27. CC(C)C(=O)N[C@@H](C)CN1CCC(n2c(=O)[nH]c3ccccc32)CC1  106%
28. C[C@@H](CN1CCC(n2nnc3cc(C(F)(F)F)ccc32)CC1)NC(=O)c1ccc2ccccc2c1  107%
29. O=C(NCCN1CCN(c2ccncc2)CC1)c1ccc2ccccc2c1  110%
30. O=C(NCCN1CCC(n2c(=O)[nH]c3ccccc32)CC1)N1c2ccccc2Sc2ccccc21  111%
31. O=C(NCCN1CC=C(n2c(=O)[nH]c3ccccc32)CC1)[C@H]1C[C@@H]1c1ccccc1  114%
32. O=C(NCCN1CCC(n2c(=O)[nH]c3ccccc32)CC1)NC(c1ccccc1)c1ccccc1  123%

With `O=C(NCCN1CCC(n2c(=O)[nH]c3cc(I)ccc32)CC1)c1ccc(Cl)cc1` the remaining activity was 36.7% (active).
In the case of `C[C@@H](CN1CC=C(n2c(=O)[nH]c3ccccc32)CC1)NC(=O)c1ccc2ccccc2c1`, the remaining activity is reported as 15.3% (active).
For `C[C@H](CN1CCC(n2c(=O)[nH]c3cc(Cl)ccc32)CC1)NC(=O)c1cc2ccccc2[nH]1`, the remaining activity was 25% (active).
For `C[C@@H](CN1CCC(n2c(=O)[nH]c3ccccc32)CC1)NC(=O)CCc1ccc(F)cc1`, the remaining activity was 48.9% (active).
